Values joined by “and” are separate entries in the source; they are usually repeats but may differ in a detail not shown here. Equal values may be shown once. Results filed as inconclusive are left out. Where a call stands in place of a potency, no number is given. Some structures have more than one record in an assay (separate samples or runs), and their calls can disagree. Active and inactive are the calls of the source. The call rests on the fitted dose curve; in most records, active means well fitted curve in the direction sought with a large enough effect in the repeat runs; inconclusive means weak or mixed curves; inactive means no such curve, though single readings can be large; an effect the other way counts as inactive or inconclusive.
Test: qHTS RealTime-Glo MT Cell Viability Assay in HEK293 cells - 32 hour (AID 1224868)
Details: RealTime-Glo luminescence; series mostly up to 76.8 µM
Outline: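 HEK293 cells were seeded at 600 cells/well together with NanoLuc luciferase and cell-permeant prosubstrate, preincubated 5 h at 37 C/5% CO2, then given compound in DMSO by pintool. Luminescence from viable-cell prosubstrate reduction was read repeatedly over 40 h.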
Further: nearly all actives have a fitted effect of over 50% in size.
Potency means the concentration at half of the fitted maximal effect.

Structure (SMILES)	Potency
C[C@]12C=CC3=C4CCC(=O)C=C4CC[C@H]3[C@@H]1CC[C@@H]2O	inactive
CC[N+]1(C)CCCC(OC(=O)C(O)(c2ccccc2)c2ccccc2)C1 (stereo not drawn)	inactive
OCC1CO1 (stereo not drawn)	inactive
C=CCN1C[C@H](C)N([C@H](c2ccc(C(=O)N(CC)CC)cc2)c2cccc(OC)c2)C[C@H]1C	19 µM (active)
O=P(OCC(Br)CBr)(OCC(Br)CBr)OCC(Br)CBr (stereo not drawn)	27.9 µM (active)
C=CCSSCC=C	inactive
O=C(NCNC(=O)NC1C(=O)NC(=O)N1CO)NC1C(=O)NC(=O)N1CO (stereo not drawn)	inactive
O=C(N/N=C/c1ccc([N+](=O)[O-])o1)c1cc([N+](=O)[O-])cc([N+](=O)[O-])c1O	inactive
O=[N+]([O-])O[C@H]1CO[C@H]2[C@@H]1OC[C@H]2O[N+](=O)[O-]	inactive
CCSCc1ccccc1OC(=O)NC	inactive
OCCCl	inactive
O=C(O)C(F)(F)C(F)(F)C(F)(F)C(F)(F)C(F)(F)C(F)(F)C(F)(F)C(F)(F)F	inactive
NCCc1cc(O)c(O)cc1O	inactive
C[C@H](N)[C@H](O)c1ccc(O)c(O)c1	inactive
C[C@]12CC[C@H]3[C@@H](CCC4=CC(=O)CC[C@@H]43)[C@@H]1CC[C@@H]2OC(=O)CCc1ccccc1	inactive
C=C(Cl)Cl	inactive
CCC1(C2=NCCN2)Cc2ccccc2O1 (stereo not drawn)	inactive

Structure (SMILES)	Potency
CCOC(=O)c1cn2nc(OP(=S)(OCC)OCC)cc2nc1C	13.8 µM (active)
Cc1nc(N(C)C)nc(OC(=O)N(C)C)c1C	inactive
CC(=O)NNc1ccccc1	inactive
CN(C)c1ccc(N=O)cc1	15.5 µM (active) and 21.9 µM (active)
C1CCNCC1	inactive
CC(Cc1ccccc1)NCc1ccccc1Cl (stereo not drawn)	inactive
CCCCCCCCCCCC[N+](C)(C)CCOc1ccccc1	7.76 µM (active) and 9.52 µM (active)
c1ccc2sc(SNC3CCCCC3)nc2c1	inactive
CCNC(=O)NC(=O)/C(C#N)=N/OC	inactive
CC(C)(C)OOC(C)(C)CCC(C)(C)OOC(C)(C)C	inactive
C[C@@H]1C[C@@H]([C@H](O)CC2CC(=O)NC(=O)C2)C(=O)[C@@H](C)C1	387 nM (active) and 219 nM (active) and 169 nM (active)
N#CC(C#N)=Cc1ccc(O)c(O)c1	inactive
CN(C)N	inactive
Cc1ccc(N)c(C)c1	inactive
CN1C[C@H](C(=O)N[C@]2(C)O[C@@]3(O)[C@@H]4CCCN4C(=O)[C@H](Cc4ccccc4)N3C2=O)C=C2c3cccc4[nH]cc(c34)C[C@H]21	27.7 µM (active) and inactive
CCCCCCCCP(=O)(O)O	inactive
O=[N+]([O-])/C=C/c1ccccc1	7.03 µM (active) and 13.8 µM (active)

Test: A CellTox Green Cytotoxicity Assay to monitor cytotoxicity in HEK293 cells - 0 hour (AID 1224869)
Details: CellTox Green fluorescence; series mostly up to 76.8 µM
Outline: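 Cytotoxicity was tracked continuously in HEK293 cells by a DNA-binding dye excluded from viable cells. Compounds were transferred in DMSO 5 h after seeding; fluorescence was recorded at intervals up to 40 h.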

Structure (SMILES)	Potency
C[C@]12C=CC3=C4CCC(=O)C=C4CC[C@H]3[C@@H]1CC[C@@H]2O	inactive
CC[N+]1(C)CCCC(OC(=O)C(O)(c2ccccc2)c2ccccc2)C1 (stereo not drawn)	inactive
OCC1CO1 (stereo not drawn)	inactive
[Cl-].[Cl-].[Hg+2]	inactive
C=CCN1C[C@H](C)N([C@H](c2ccc(C(=O)N(CC)CC)cc2)c2cccc(OC)c2)C[C@H]1C	inactive
O=P(OCC(Br)CBr)(OCC(Br)CBr)OCC(Br)CBr (stereo not drawn)	inactive
C=CCSSCC=C	inactive
O=C(NCNC(=O)NC1C(=O)NC(=O)N1CO)NC1C(=O)NC(=O)N1CO (stereo not drawn)	inactive
O=C(N/N=C/c1ccc([N+](=O)[O-])o1)c1cc([N+](=O)[O-])cc([N+](=O)[O-])c1O	inactive
O=[N+]([O-])O[C@H]1CO[C@H]2[C@@H]1OC[C@H]2O[N+](=O)[O-]	inactive
CCSCc1ccccc1OC(=O)NC	inactive
Nc1ccc2c(c1)Cc1ccccc1-2	inactive
OCCCl	inactive
O=C(O)C(F)(F)C(F)(F)C(F)(F)C(F)(F)C(F)(F)C(F)(F)C(F)(F)C(F)(F)F	inactive
NCCc1cc(O)c(O)cc1O	inactive
COc1ccc(C(=O)c2c(C)n(CCN3CCOCC3)c3ccccc23)cc1	inactive
C[C@H](N)[C@H](O)c1ccc(O)c(O)c1	16.9 µM (active)
C[C@]12CC[C@H]3[C@@H](CCC4=CC(=O)CC[C@@H]43)[C@@H]1CC[C@@H]2OC(=O)CCc1ccccc1	inactive
C=C(Cl)Cl	inactive
CCC1(C2=NCCN2)Cc2ccccc2O1 (stereo not drawn)	inactive

Structure (SMILES)	Potency
CCOC(=O)c1cn2nc(OP(=S)(OCC)OCC)cc2nc1C	inactive
Cc1nc(N(C)C)nc(OC(=O)N(C)C)c1C	inactive
CC(=O)NNc1ccccc1	inactive
CN(C)c1ccc(N=O)cc1	inactive
C1CCNCC1	inactive
CC(Cc1ccccc1)NCc1ccccc1Cl (stereo not drawn)	inactive
CCCCCCCCCCCC[N+](C)(C)CCOc1ccccc1	inactive
C#C[C@]1(O)CC[C@H]2[C@@H]3CCC4=CC(=O)CCC4=C3C=C[C@@]21CC	inactive
c1ccc2sc(SNC3CCCCC3)nc2c1	inactive
CCNC(=O)NC(=O)/C(C#N)=N/OC	inactive
CC(C)(C)OOC(C)(C)CCC(C)(C)OOC(C)(C)C	inactive
C[C@@H]1C[C@@H]([C@H](O)CC2CC(=O)NC(=O)C2)C(=O)[C@@H](C)C1	inactive
N#CC(C#N)=Cc1ccc(O)c(O)c1	inactive
CN(C)N	inactive
Cc1ccc(N)c(C)c1	inactive
CN1C[C@H](C(=O)N[C@]2(C)O[C@@]3(O)[C@@H]4CCCN4C(=O)[C@H](Cc4ccccc4)N3C2=O)C=C2c3cccc4[nH]cc(c34)C[C@H]21	inactive
CCCCCCCCP(=O)(O)O	inactive
COP(=O)(OC)OC(Br)C(Cl)(Cl)Br (stereo not drawn)	inactive
O=[N+]([O-])/C=C/c1ccccc1	inactive
